Structures can show the parent of a compound that is named as a salt. ± gives the standard deviation of the averaged measurements. Whole data set: some 2,000 compounds, median “relative cell viability vs DMSO, compound alone” near 1.1, cut for the lowest 2% near 0.29. For the sample, the lowest values were picked, then their nearest neighbours and some compounds at random.
Each compound was assayed on TE10 (assay: relative cell viability vs DMSO, compound alone (fraction); TE10 is an esophageal squamous carcinoma line; higher = less cytotoxic). Conditions: 2 µM; 48 h.
Experimental: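 TE10 ESCC cells (1,000/well, 384-well plates) were treated with Selleck bioactive library compounds at 2 uM alone for 48 h. Viability was read by CellTiter-Glo and expressed relative to DMSO wells. Two technical replicates (A, B).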

Structure (SMILES)	relative cell viability
C[N+]1(C)CCC(=C(c2ccccc2)c2ccccc2)CC1 [Diphemanil Methylsulfate]	0.918 ± 0.097
OCCOCCN1CCN(C2=Nc3ccccc3Sc3ccccc32)CC1 [Quetiapine Fumarate]	1.079 ± 0.0073
Cc1cc(/C=C2/SC(=S)NC2=O)c(C)n1-c1cccnc1 [Optovin]	1.06 ± 0.031
C[C@@H](O)[C@H]1C(=O)N2C(C(=O)OCOC(=O)C(C)(C)C)=C(SC3CN(C4=NCCS4)C3)[C@H](C)[C@H]12 [Tebipenem Pivoxil]	1.14 ± 0.037
C[C@@]12C[C@@]3(O)O[C@@H](O1)[C@]1(COC(=O)c4ccccc4)[C@H]3C[C@@]12O[C@@H]1O[C@H](CO)[C@@H](O)[C@H](O)[C@H]1O [Paeoniflorin]	1.04 ± 0.029
CN(C)c1ccc(C(=O)NCCCCCCC(=O)NO)cc1	0.627 ± 0.043
CC(C=CC(=O)NO)=CC(C)C(=O)c1ccc(N(C)C)cc1 (stereo unspecified) [Trichostatin A (TSA)]	0.0876 ± 0.0041
COC1C(O)CC(=O)OC(C)CC=CC=CC(OC2CCC(N(C)C)C(C)O2)C(C)CC(CC=O)C1OC1OC(C)C(OC2CC(C)(O)C(O)C(C)O2)C(N(C)C)C1O (stereo unspecified) [Spiramycin]	1.11 ± 0.04
C[C@H](CCC(=O)O)[C@H]1CC[C@H]2[C@@H]3[C@@H](O)C[C@@H]4C[C@H](O)CC[C@]4(C)[C@H]3CC[C@]12C [Ursodiol]	0.96 ± 0.08
COCCCOc1cc(C[C@@H](C[C@H](N)[C@@H](O)C[C@H](C(=O)NCC(C)(C)C(N)=O)C(C)C)C(C)C)ccc1OC [Aliskiren Hemifumarate]	1.19 ± 0.037
COc1ccc(-c2ccc3c(N4CCOC[C@@H]4C)nc(N4CCOC[C@@H]4C)nc3n2)cc1CO	0.4942 ± 0.0022
C[C@H](NC(=O)/C(C#N)=C/c1cccc(Br)n1)c1ccccc1	1.14 ± 0.032
CCC[C@H](NC(=O)/C(C#N)=C/c1cccc(Br)n1)c1ccccc1 [Degrasyn (WP1130)]	0.206 ± 0.019
N#CC(=Cc1ccc(O)c(O)c1)C(=O)NCc1ccccc1 [AG-490 (Tyrphostin B42)]	1.196 ± 0.001
COc1c(C)c(C(=O)c2ccc(N)c(C(=O)O)c2)n2ccccc12	1.04 ± 0.041
N#C[C@@H]1C[C@@H]2C[C@@H]2N1C(=O)[C@@H](N)C12CC3CC(CC(O)(C3)C1)C2 [Saxagliptin]	1.02 ± 0.083
O=C1c2ccccc2-c2n[nH]c3cccc1c23	1.27 ± 0.0019
CCN=C1N[C@@H]2[C@@H](O)[C@H](O)[C@@H](CO)O[C@@H]2S1 [Thiamet G]	1.04 ± 0.037
OCc1ccc(-c2ccc(-c3ccc(CO)s3)o2)s1	0.0807 ± 0.0069
Cc1c(Cc2ccc3ccccc3n2)c2cc(F)ccc2n1CC(=O)O	1.08 ± 0.054
CCOC(=O)[C@H](CCc1ccccc1)N[C@H]1CCCN2CCC[C@@H](C(=O)O)N2C1=O [Cilazapril Monohydrate]	1.011 ± 0.004
Nc1nc(F)nc2c1ncn2[C@@H]1O[C@H](CO)[C@@H](O)[C@@H]1O [Fludarabine]	0.291 ± 0.0055
Nc1nc2c(ncn2[C@@H]2O[C@H](CO)[C@@H](O)[C@H]2O)c(=O)[nH]1 [Guanosine]	1.06 ± 0.032

Structure (SMILES)	relative cell viability
Nc1nc(Cl)nc2c1ncn2[C@@H]1O[C@H](CO)[C@@H](O)[C@@H]1F [Clofarabine]	0.932 ± 0.038
Nc1nc(F)nc2c1ncn2[C@@H]1O[C@H](COP(=O)(O)O)[C@@H](O)[C@@H]1O [Fludarabine Phosphate]	0.214 ± 0.058
Nc1ncnc2c1ncn2[C@@H]1O[C@H](CO)[C@@H](O)[C@@H]1O [Vidarabine]	1.08 ± 0.033
Nc1ncnc2c1ncn2[C@@H]1O[C@H](CO)[C@@H](O)[C@H]1O [Adenosine]	1.165 ± 0.0028
CCN(CC)CCOC(=O)c1ccc(N)cc1Cl [Chloroprocaine HCl]	1.15 ± 0.027
Nc1nc2c(ncn2COC(CO)CO)c(=O)[nH]1 [Ganciclovir]	1.069 ± 0.0057
O=C(/C=C/N1C[C@H]2C[C@@H]1CN2c1ccccn1)c1ccccc1O	1.06 ± 0.02
COc1ccc(-n2nc(C(N)=O)c3c2C(=O)N(c2ccc(N4CCCCC4=O)cc2)CC3)cc1 [Apixaban]	1.1 ± 0.027
Cc1coc2c1C(=O)C(=O)c1c-2ccc2c(C)cccc12 [Tanshinone I]	1.11 ± 0.051
CO[C@H]1/C=C/O[C@@]2(C)Oc3c(C)c(O)c4c(O)c(c(/C=N/N5CCN(C)CC5)c(O)c4c3C2=O)NC(=O)/C(C)=C\C=C\[C@H](C)[C@H](O)[C@@H](C)[C@@H](O)[C@@H](C)[C@H](OC(C)=O)[C@@H]1C [Rifampin]	1.049 ± 0.003
O=C(/C=C/n1cnc(-c2cc(C(F)(F)F)cc(C(F)(F)F)c2)n1)N1CC(F)(F)C1	0.473 ± 0.06
O=C(/C=C\n1cnc(-c2cc(C(F)(F)F)cc(C(F)(F)F)c2)n1)NNc1ccccn1 [Verdinexor (KPT-335)]	0.3315 ± 0.0025
COc1cc(-c2ncn(/C=C\C(=O)OC(C)C)n2)cc(C(F)(F)F)c1	0.26 ± 0.011
O=C(/C=C\n1cnc(-c2cc(C(F)(F)F)cc(C(F)(F)F)c2)n1)NNc1cnccn1	0.2768 ± 0.0027
CCN(CC)CCNC(=O)c1c(C)[nH]c(/C=C2\C(=O)Nc3ccc(F)cc32)c1C [Sunitinib Malate]	1.11 ± 0.037
CCN(CC)CCNC(=O)c1c(C)[nH]c(/C=C2\C(=O)Nc3ccc(F)cc32)c1C [Sunitinib]	1 ± 0.095
Cc1[nH]nc2ccc(-c3cncc(OC[C@@H](N)Cc4ccccc4)c3)cc12	0.5847 ± 0.0027
C[C@]12CC[C@H](O)CC1=CC[C@@H]1[C@@H]2CC[C@]2(C)C(n3cnc4ccccc43)=CC[C@@H]12 [Galeterone]	1.06 ± 0.14
CO[C@H]1C[C@@H]2CC[C@@H](C)[C@@](O)(O2)C(=O)C(=O)N2CCCC[C@H]2C(=O)O[C@H]([C@H](C)C[C@@H]2CC[C@H](n3cnnn3)[C@H](OC)C2)CC(=O)[C@H](C)/C=C(\C)[C@@H](O)[C@@H](OC)C(=O)[C@H](C)C[C@H](C)/C=C/C=C/C=C/1C [Zotarolimus(ABT-578)]	0.888 ± 0.073
CC(=O)Oc1cccc2c1C(=O)c1c(OC(C)=O)cc(C(=O)O)cc1C2=O [Diacerein]	1.11 ± 0.023
C=CC(=O)N1CC(=Cc2ccc([N+](=O)[O-])cc2)C(=O)C(=Cc2ccc([N+](=O)[O-])cc2)C1	0.0554 ± 0.0028
CC1(C)C=C(CN2C/C(=C\c3ccc(F)cc3)C(=O)/C(=C/c3ccc(F)cc3)C2)C(C)(C)N1O	0.8405 ± 0.0057
CNC(=O)c1c(F)cccc1Nc1nc(Nc2cc3c(cc2OC)CCN3C(=O)CN(C)C)nc2[nH]ccc12	1.06 ± 0.052

— the supplement of paper PMC10670038
